A selection: hits, their analogues and other compounds. The true share with any hit is near 32%.
PostGolgi ctrl – growth inhibition of yeast control strain, primary screen, counter-screen for post-Golgi transport modulator project; efflux-deficient yeast background strain, growth absorbance A615, 16 h; inhibition, % at 10 µM; 98,000 tested, 5% active; AID 738, 2007
PostGolgi yeast – phenotypic screen on post-Golgi transport, primary screen; post-Golgi transport phenotypic cell assay; inhibition, % at 10 µM; 98,000 tested, 0.9% active; AID 739, 2007;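 further: yeast cells grown in 1536-well plates; yeast grown about 18 h at 30C before absorbance read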
CYP2C19 act – human CYP2C19 activators, primary screen, biochemical, luminescence; recombinant CYP2C19, luciferin-H EGE luminescence; stronger effect = higher value; 0 = fully inhibited enzyme, 1 = untreated enzyme; 96,000 tested, under 10 active; activation factor at 5 µM; AID 1025, 2008; Cytochrome P450 2C19 (Homo sapiens), P33261;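 active means activation factor of at least 2 at 5 µM in the primary screen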;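 further: 0 = wells with 2.5 mM tranylcypromine and 1 = vehicle-only wells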
CYP2C9 inhib – blockers of cytochrome P450 2C9 activity – biochemical, luminescence, ADME assay, primary screen | P11712 | CYP2C9 Supersomes, luciferin-H conversion | inhibition, % at 5 µM | 96,000 tested, 20% active;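 active means blocking of liver enzyme CYP2C9 beyond about 50% at 5 µM, limit read from the data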
Target sequence (P11712 whole entry, looked up): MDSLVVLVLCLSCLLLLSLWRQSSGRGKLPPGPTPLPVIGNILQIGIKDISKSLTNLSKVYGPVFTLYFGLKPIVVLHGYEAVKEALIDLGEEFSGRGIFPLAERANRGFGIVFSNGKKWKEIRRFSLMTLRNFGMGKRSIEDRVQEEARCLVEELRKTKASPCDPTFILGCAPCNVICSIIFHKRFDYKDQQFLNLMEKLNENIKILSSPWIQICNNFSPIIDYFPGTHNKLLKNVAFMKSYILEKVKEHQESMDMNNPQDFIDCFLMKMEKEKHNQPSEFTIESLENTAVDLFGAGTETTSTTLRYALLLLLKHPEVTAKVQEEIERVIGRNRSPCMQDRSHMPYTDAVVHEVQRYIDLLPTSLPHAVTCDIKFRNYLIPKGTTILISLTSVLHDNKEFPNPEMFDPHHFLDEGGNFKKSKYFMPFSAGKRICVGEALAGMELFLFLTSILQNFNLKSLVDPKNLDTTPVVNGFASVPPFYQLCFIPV
CYP2C19 inh – blockers of cytochrome P450 2C19 activity – biochemical, luminescence, ADME assay, primary screen. inhibition, % at 5 µM. P33261. AID 778, 2007. 96,000 tested, 21% active. CYP2C19 Supersomes, luciferin-H EGE luminescence, 30 min;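 active means CYP2C19 inhibition above a set limit at 5 µM in the primary screen, cut at about 50% in these data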;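 further: plate controls were negative control wells for no effect and 2.5 mM tranylcypromine positive control for full effect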
CYP2C9 activ – human CYP2C9 activators, primary screen, biochemical, luminescence | Cytochrome P450 2C9 (Homo sapiens), P11712 | recombinant CYP2C9, luciferin-H conversion; stronger effect = higher value; factor 1 = untreated enzyme, 0 = blocked | activation factor at 5 µM | 96,000 tested, 1.4% active;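 active means activation factor of 2 or more for CYP2C9 at a 5 µM dose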;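 further: 0 = sulfaphenazole-blocked wells and 1 = vehicle-only wells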
Active calls of the source: *; · = not tested or not shown. Unless noted, no stated cut-off is given here; in the data, active means inhibition above about 30%; inactive means the rest.

SMILES	PostGolgi ctrl	PostGolgi yeast	CYP2C19 act	CYP2C9 inhib	CYP2C19 inh	CYP2C9 activ
CCOC(=O)C1CCN(C(=O)Nc2ccc(OC)c(OC)c2)CC1	0.0	-12.2	0.9	-11.5	5.4	1.1
CCc1nc(N(CC)CC)c2oc3ccccc3c2n1	36.4*	-5.5	·	·	·	·
CC(C)CC(c1nnnn1CC1CCCO1)N1CCN(c2nc3ccccc3s2)CC1 (stereo unspecified)	12.7	-8.4	0.7	17.9	28.2	0.8
c1ccc(CSc2nnnn2-c2cccc3ccccc23)nc1	16.7	-2.3	0.6	-134.9	44.0	2.3*
CCOc1ccc(C2C=C(c3ccc(F)cc3)Nc3ncnn32)cc1 (stereo unspecified)	25.3	12.7	0.6	58.9*	44.1	0.4
CCN1C(=O)c2cccc3c(NC(=O)C4CCCCC4)ccc1c23	14.1	0.8	1	-18.1	0.7	1.2
COC(=O)Cn1cc(/C=N/NC(=O)c2ccc(C#N)cc2F)c2ccccc21	40.2*	2.1	0.9	23.9	11.0	0.8
O=C(c1cc2nc(-c3ccco3)cc(C(F)(F)F)n2n1)N1CCN(c2ccc(F)cc2)CC1	16.6	3.2	0.2	63.8*	81.4*	0.4
CCC(C(=O)OC)n1cnc2c(nnn2-c2cccc(Cl)c2)c1=O (stereo unspecified)	2.9	-7.4	0.8	27.7	22.6	0.7
CCOC(=O)N1CCN(Cc2cc(=O)oc3ccc4ccccc4c23)CC1	16.1	2.2	0.7	10.4	33.0	0.9
CCCn1c(=O)c2ccccc2n2c(SCCOc3ccc(Cl)cc3)nnc12	-5.9	23.0	0.8	-4.3	17.2	1
CCCOC(=O)c1ccc(NC(=O)CCOc2ccccc2)cc1	4.4	21.6	0.5	68.4*	46.2	0.3
COC(=O)COc1ccc(S(=O)(=O)Nc2ccccc2C(=O)OC)cc1	6.5	3.8	0	-102.0	95.6*	2*
O=C(c1ccc(Cl)cc1)C(Cn1cncn1)C(Sc1ccccc1)c1ccccc1 (stereo unspecified)	23.8	5.6	0	100.3*	98.5*	0
COC(=O)c1ccc(NS(=O)(=O)c2cc(C)ccc2OC)cc1	9.6	1.7	0.9	55.4*	12.7	0.4
CCC(C)NS(=O)(=O)c1ccc(OCC(=O)N2CCCCC2)cc1 (stereo unspecified)	1.5	-5.7	1	-4.7	-0.2	1
O=C(CCCNS(=O)(=O)c1cccc2nsnc12)NC1CCCCC1	2.5	-8.0	1.1	-10.0	-6.1	1.1
CCOC(=O)c1sc(/N=C/c2c(C)[nH]n(-c3ccccc3)c2=O)c(C#N)c1C	2.5	0.0	1.1	28.4	-9.7	0.7
COc1ccc(OC)c(N(CC(=O)Nc2ccc3c(c2)OCCO3)S(C)(=O)=O)c1	3.4	5.4	0.4	75.9*	63.7*	0.2
C=C(C)CN1C(=O)C(O)(CC(=O)c2ccc3c(c2)OCCO3)c2ccccc21 (stereo unspecified)	41.2*	-9.7	0.2	40.0	81.7*	0.6
CCOC(=O)c1ccc(NC(=O)c2ccc(CO)c(C(=O)NC3CCN(C(=O)OCC)CC3)c2)cc1	0.6	2.6	0.8	25.3	18.2	0.7
CCCn1c(SCC(=O)Nc2ccccc2CC)nnc1C(C)C	7.5	1.0	0.8	-5.2	20.1	1.1
CCC(C)(C)n1nnnc1C(c1ccc2ncccc2c1)N1CCN(c2nc3ccccc3s2)CC1 (stereo unspecified)	33.7*	-1.7	0.9	87.7*	7.1	0.1
CCn1nnnc1-c1ccc(OC)c(S(=O)(=O)Nc2ccc(C(=O)OC)cc2)c1	1.2	0.3	0.8	34.6	22.6	0.7
CN1CCNC(=O)C1CC(=O)O (stereo unspecified)	-0.9	8.6	1.2	-8.4	-16.9	1.1
SMILES	PostGolgi ctrl	PostGolgi yeast	CYP2C19 act	CYP2C9 inhib	CYP2C19 inh	CYP2C9 activ
COc1ccccc1NS(=O)(=O)c1ccc2oc(SC3CCOC3=O)nc2c1 (stereo unspecified)	3.0	-1.4	0.5	40.4	52.6*	0.6
Cc1nnc(SCCn2c(N3CCN(Cc4ccccc4)CC3)nc3c2c(=O)[nH]c(=O)n3C)s1	0.0	1.3	0.3	59.2*	71.1*	0.4
COc1ccc(Cl)cc1C(=O)Nc1ccccc1N1CCN(C)CC1	15.2	18.9	0.5	39.2	47.5	0.6
O=C1c2ccc(Oc3ccc4c(c3)C(=O)N(CCCCO)C4=O)cc2C(=O)N1CCCCO	5.6	-4.1	0.2	85.9*	83.7*	0.1
CN(C)S(=O)(=O)c1cccc(NC(=S)Nc2ccc(Cl)cc2Cl)c1	1.9	-4.9	0.3	67.1*	71.0*	0.3
CC1=CC(C)(C)Nc2ccc(OC(=O)c3cccnc3)cc21	0.0	-7.1	0.3	41.1	71.4*	0.6
CCN(C(=O)COc1ncnc2ccc(Br)cc12)C1CCS(=O)(=O)C1 (stereo unspecified)	6.7	1.2	1.1	-10.1	-10.7	1.1
O=C(Nc1ccccc1F)c1ccc2nc(N3C(=O)CCC3=O)sc2c1	44.0*	0.3	0.7	0.4	26.7	1
COc1ccccc1N(CC(=O)Nc1ccccc1C(=O)NC(C)C)S(C)(=O)=O	13.5	2.1	1	40.8	-0.7	0.6
N#Cc1cc(-c2ccc(Cl)cc2)cnc1Sc1ccc(F)cc1	4.5	-1.0	0.8	29.6	18.2	0.7
CCN=C(NCC)SC1CC(=O)N(c2cccc(OCC)c2)C1=O (stereo unspecified)	1.5	-1.1	0.2	-106.8	76.3*	2.1*
O=C(Cn1cnc2c(nnn2Cc2ccccc2F)c1=O)NCc1ccco1	-3.0	-4.2	1	-14.8	0.3	1.1
Cc1cc(C(=O)OCC(=O)N2CCOCC2)c2ccccc2n1	-8.7	6.3	0.9	-98.3	12.1	2*
S=c1nc(C2CC2)[nH]c2ccccc12	-1.5	-0.8	1.1	4.4	-11.2	1
O=C(c1ccccc1NS(=O)(=O)c1ccc(Br)s1)N1CCOCC1	-3.4	3.7	0.6	-12.1	44.7	1.1
Cn1c(SCC(=O)Nc2ccc(F)cc2F)nnc1-c1cccnc1	5.3	-3.5	0.9	19.1	11.6	0.8
Cc1cc(C)c(C#N)c(SCC(=O)c2cccs2)n1	14.3	-3.5	0	61.8*	96.2*	0.4
CN1CCCCCC1=NC1=C(C#N)CCCC1	9.5	4.7	0.8	-5.9	16.6	1.1
Clc1ccc2nc3ccccn3c2c1	1.5	20.5	0.8	-8.0	15.4	1.1
Cc1sc2nc(SCC(=O)NCCOCCO)n(C)c(=O)c2c1C	1.4	3.0	0.8	16.7	15.2	0.8
O=C(CSc1ccccc1)Nc1ccccc1N1CCOCC1	-5.8	16.6	0.6	28.4	40.4	0.7
Cc1ccc(S(=O)(=O)N(C)CC(=O)Nc2cccc(C)n2)cc1	9.7	-4.7	0.8	-25.4	23.1	1.3
COc1ccc(C(=O)C(OC(=O)c2ccc(C)c(NC(C)=O)c2)c2ccccc2)cc1 (stereo unspecified)	10.8	-2.9	0.6	62.0*	41.2	0.4
CCOC(=O)c1c(C)c(C(=O)N2CCc3ccccc3C2)c(C)n1CC	14.8	7.7	0.1	45.0	85.6*	0.6

Assay outcomes from PubChem.
